Source: publication PMC11006913

Assays:
Experiment in all cases: PBM; 200 nM protein, PBS
Conditions in all cases: dsDNA, one strand shown
HOXB9 [1] = biological target: HOXB9 (Homo sapiens, UniProt P17482 171-250, T197M)
HOXC9 [2] = biological target: HOXC9 (Homo sapiens, UniProt P31274 178-260, K195R)
HOXB9 [3] = biological target: HOXB9 (Homo sapiens, UniProt P17482 171-250)
HOXC9 [4] = biological target: HOXC9 (Homo sapiens, UniProt P31274 178-260)
ALX1 [5] = biological target: ALX1 (Homo sapiens, UniProt Q15699 118-204, L144V)
HOXD13 [6] = biological target: HOXD13 (Homo sapiens, UniProt P35453 263-343, T313R)
HOXC9 [7] = biological target: HOXC9 (Homo sapiens, UniProt P31274 178-260, R193K)
ALX1 [8] = biological target: ALX1 (Homo sapiens, UniProt Q15699 118-204, L144R)
HOXD13 [9] = biological target: HOXD13 (Homo sapiens, UniProt P35453 263-343)
HOXC10 [10] = biological target: HOXC10 (Homo sapiens, UniProt Q9NYD6 254-340, K271E)
HOXD13 [11] = biological target: HOXD13 (Homo sapiens, UniProt P35453 263-343, T313A)
HOXB9 [12] = biological target: HOXB9 (Homo sapiens, UniProt P17482 171-250, R186Q)
HOXC9 [13] = biological target: HOXC9 (Homo sapiens, UniProt P31274 178-260, R222W)
ALX1 [14] = biological target: ALX1 (Homo sapiens, UniProt Q15699 118-204)
HOXC10 [15] = biological target: HOXC10 (Homo sapiens, UniProt Q9NYD6 254-340)
ALX3 [16] = biological target: ALX3 (Homo sapiens, UniProt O95076 139-225, N203Q)
ALX3 [17] = biological target: ALX3 (Homo sapiens, UniProt O95076 139-225)
Chain of ALX3 (Homo sapiens, UniProt O95076 139-225) (O95076 139-225): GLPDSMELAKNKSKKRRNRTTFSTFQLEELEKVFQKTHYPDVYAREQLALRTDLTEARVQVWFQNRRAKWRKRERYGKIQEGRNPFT

Chain of HOXC9 (Homo sapiens, UniProt P31274 178-260, K195R) (P31274 178-260 K195R): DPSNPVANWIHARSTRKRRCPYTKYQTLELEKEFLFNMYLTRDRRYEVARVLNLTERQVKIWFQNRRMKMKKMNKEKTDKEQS
Chain of HOXB9 (Homo sapiens, UniProt P17482 171-250, R186Q) (P17482 171-250 R186Q): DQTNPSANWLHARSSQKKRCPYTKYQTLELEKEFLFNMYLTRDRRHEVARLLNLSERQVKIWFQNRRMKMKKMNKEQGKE
Chain of HOXD13 (Homo sapiens, UniProt P35453 263-343) (P35453 263-343): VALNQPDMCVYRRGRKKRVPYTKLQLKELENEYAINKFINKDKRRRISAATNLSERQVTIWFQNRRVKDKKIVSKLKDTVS
Chain of HOXD13 (Homo sapiens, UniProt P35453 263-343, T313R) (P35453 263-343 T313R): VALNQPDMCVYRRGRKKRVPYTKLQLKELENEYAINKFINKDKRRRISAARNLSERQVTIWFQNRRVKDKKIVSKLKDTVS
Chain of HOXC10 (Homo sapiens, UniProt Q9NYD6 254-340) (Q9NYD6 254-340): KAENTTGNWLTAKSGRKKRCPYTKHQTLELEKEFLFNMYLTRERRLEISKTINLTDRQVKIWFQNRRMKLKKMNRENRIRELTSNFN
Chain of HOXB9 (Homo sapiens, UniProt P17482 171-250, T197M) (P17482 171-250 T197M): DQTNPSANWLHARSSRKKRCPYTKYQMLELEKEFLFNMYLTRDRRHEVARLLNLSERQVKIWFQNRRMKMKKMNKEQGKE
Chain of HOXB9 (Homo sapiens, UniProt P17482 171-250) (P17482 171-250): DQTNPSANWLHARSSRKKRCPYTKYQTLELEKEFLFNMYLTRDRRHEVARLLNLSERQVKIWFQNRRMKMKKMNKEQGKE
Chain of HOXC10 (Homo sapiens, UniProt Q9NYD6 254-340, K271E) (Q9NYD6 254-340 K271E): as the sequence (Q9NYD6 254-340) above, with K18E counted along it
Chain of HOXC9 (Homo sapiens, UniProt P31274 178-260, R222W) (P31274 178-260 R222W): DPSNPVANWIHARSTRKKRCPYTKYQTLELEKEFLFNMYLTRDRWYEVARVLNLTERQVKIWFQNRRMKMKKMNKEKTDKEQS
Chain of HOXC9 (Homo sapiens, UniProt P31274 178-260) (P31274 178-260): as the sequence (P31274 178-260 R222W) above, with W45R counted along it
Chain of HOXD13 (Homo sapiens, UniProt P35453 263-343, T313A) (P35453 263-343 T313A): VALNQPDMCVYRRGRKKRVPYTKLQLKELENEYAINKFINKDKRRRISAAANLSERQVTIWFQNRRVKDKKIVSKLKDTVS
Chain of HOXC9 (Homo sapiens, UniProt P31274 178-260, R193K) (P31274 178-260 R193K): as the sequence (P31274 178-260 R222W) above, with R16K, W45R counted along it
Chain of ALX1 (Homo sapiens, UniProt Q15699 118-204, L144R) (Q15699 118-204 L144R): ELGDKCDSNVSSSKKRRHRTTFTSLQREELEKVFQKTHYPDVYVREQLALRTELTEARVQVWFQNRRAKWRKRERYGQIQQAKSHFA
Chain of ALX1 (Homo sapiens, UniProt Q15699 118-204) (Q15699 118-204): as the sequence (Q15699 118-204 L144R) above, with R27L counted along it
Chain of ALX1 (Homo sapiens, UniProt Q15699 118-204, L144V) (Q15699 118-204 L144V): as the sequence (Q15699 118-204 L144R) above, with R27V counted along it
Chain of ALX3 (Homo sapiens, UniProt O95076 139-225, N203Q) (O95076 139-225 N203Q): as the sequence (O95076 139-225) above, with N65Q counted along it

Sequence	binding signal (HOXB9 [1])	binding signal (HOXC9 [2])	binding signal (HOXB9 [3])	binding signal (HOXC9 [4])	binding signal (ALX1 [5])	binding signal (HOXD13 [6])	binding signal (HOXC9 [7])	binding signal (ALX1 [8])	binding signal (HOXD13 [9])	binding signal (HOXC10 [10])	binding signal (HOXD13 [11])	binding signal (HOXB9 [12])	binding signal (HOXC9 [13])	binding signal (ALX1 [14])	binding signal (HOXC10 [15])	binding signal (ALX3 [16])	binding signal (ALX3 [17])
CTATTAAA	9.97 upbm affinity estimate (log intensity, higher = more binding, comparable within an allelic series)	12.6 upbm affinity estimate (log intensity, higher = more binding, comparable within an allelic series)	11.9 upbm affinity estimate (log intensity, higher = more binding, comparable within an allelic series)	12.8 upbm affinity estimate (log intensity, higher = more binding, comparable within an allelic series)	9.79 upbm affinity estimate (log intensity, higher = more binding, comparable within an allelic series)	11 upbm affinity estimate (log intensity, higher = more binding, comparable within an allelic series)	12.7 upbm affinity estimate (log intensity, higher = more binding, comparable within an allelic series)	9.81 upbm affinity estimate (log intensity, higher = more binding, comparable within an allelic series)	12 upbm affinity estimate (log intensity, higher = more binding, comparable within an allelic series)	11.8 upbm affinity estimate (log intensity, higher = more binding, comparable within an allelic series)	11.9 upbm affinity estimate (log intensity, higher = more binding, comparable within an allelic series)	11.6 upbm affinity estimate (log intensity, higher = more binding, comparable within an allelic series)	11.1 upbm affinity estimate (log intensity, higher = more binding, comparable within an allelic series)	10.3 upbm affinity estimate (log intensity, higher = more binding, comparable within an allelic series)	–	–	–
ACAATAAA	9.83 upbm affinity estimate (log intensity, higher = more binding, comparable within an allelic series)	12.6 upbm affinity estimate (log intensity, higher = more binding, comparable within an allelic series)	12 upbm affinity estimate (log intensity, higher = more binding, comparable within an allelic series)	12.9 upbm affinity estimate (log intensity, higher = more binding, comparable within an allelic series)	–	10.9 upbm affinity estimate (log intensity, higher = more binding, comparable within an allelic series)	12.7 upbm affinity estimate (log intensity, higher = more binding, comparable within an allelic series)	–	12.1 upbm affinity estimate (log intensity, higher = more binding, comparable within an allelic series)	11.7 upbm affinity estimate (log intensity, higher = more binding, comparable within an allelic series)	11.8 upbm affinity estimate (log intensity, higher = more binding, comparable within an allelic series)	11.7 upbm affinity estimate (log intensity, higher = more binding, comparable within an allelic series)	11.1 upbm affinity estimate (log intensity, higher = more binding, comparable within an allelic series)	–	12.3 upbm affinity estimate (log intensity, higher = more binding, comparable within an allelic series)	–	–
CCATAAAA	10 upbm affinity estimate (log intensity, higher = more binding, comparable within an allelic series)	13.3 upbm affinity estimate (log intensity, higher = more binding, comparable within an allelic series)	12.8 upbm affinity estimate (log intensity, higher = more binding, comparable within an allelic series)	13.4 upbm affinity estimate (log intensity, higher = more binding, comparable within an allelic series)	–	11 upbm affinity estimate (log intensity, higher = more binding, comparable within an allelic series)	13.3 upbm affinity estimate (log intensity, higher = more binding, comparable within an allelic series)	–	12.3 upbm affinity estimate (log intensity, higher = more binding, comparable within an allelic series)	12.5 upbm affinity estimate (log intensity, higher = more binding, comparable within an allelic series)	12 upbm affinity estimate (log intensity, higher = more binding, comparable within an allelic series)	12.5 upbm affinity estimate (log intensity, higher = more binding, comparable within an allelic series)	11.6 upbm affinity estimate (log intensity, higher = more binding, comparable within an allelic series)	–	13 upbm affinity estimate (log intensity, higher = more binding, comparable within an allelic series)	8.22 upbm affinity estimate (log intensity, higher = more binding, comparable within an allelic series)	8.99 upbm affinity estimate (log intensity, higher = more binding, comparable within an allelic series)
CATAAAAG	9.76 upbm affinity estimate (log intensity, higher = more binding, comparable within an allelic series)	12.6 upbm affinity estimate (log intensity, higher = more binding, comparable within an allelic series)	12 upbm affinity estimate (log intensity, higher = more binding, comparable within an allelic series)	12.8 upbm affinity estimate (log intensity, higher = more binding, comparable within an allelic series)	–	10.7 upbm affinity estimate (log intensity, higher = more binding, comparable within an allelic series)	12.7 upbm affinity estimate (log intensity, higher = more binding, comparable within an allelic series)	–	11.8 upbm affinity estimate (log intensity, higher = more binding, comparable within an allelic series)	11.8 upbm affinity estimate (log intensity, higher = more binding, comparable within an allelic series)	11.6 upbm affinity estimate (log intensity, higher = more binding, comparable within an allelic series)	11.7 upbm affinity estimate (log intensity, higher = more binding, comparable within an allelic series)	11.2 upbm affinity estimate (log intensity, higher = more binding, comparable within an allelic series)	–	12.4 upbm affinity estimate (log intensity, higher = more binding, comparable within an allelic series)	–	–
GCCATAAA	9.72 upbm affinity estimate (log intensity, higher = more binding, comparable within an allelic series)	12.7 upbm affinity estimate (log intensity, higher = more binding, comparable within an allelic series)	12.2 upbm affinity estimate (log intensity, higher = more binding, comparable within an allelic series)	12.9 upbm affinity estimate (log intensity, higher = more binding, comparable within an allelic series)	–	10.7 upbm affinity estimate (log intensity, higher = more binding, comparable within an allelic series)	12.9 upbm affinity estimate (log intensity, higher = more binding, comparable within an allelic series)	–	11.9 upbm affinity estimate (log intensity, higher = more binding, comparable within an allelic series)	11.8 upbm affinity estimate (log intensity, higher = more binding, comparable within an allelic series)	11.7 upbm affinity estimate (log intensity, higher = more binding, comparable within an allelic series)	11.9 upbm affinity estimate (log intensity, higher = more binding, comparable within an allelic series)	10.9 upbm affinity estimate (log intensity, higher = more binding, comparable within an allelic series)	–	12.4 upbm affinity estimate (log intensity, higher = more binding, comparable within an allelic series)	–	–
CATTAAAA	9.91 upbm affinity estimate (log intensity, higher = more binding, comparable within an allelic series)	12.6 upbm affinity estimate (log intensity, higher = more binding, comparable within an allelic series)	12 upbm affinity estimate (log intensity, higher = more binding, comparable within an allelic series)	12.7 upbm affinity estimate (log intensity, higher = more binding, comparable within an allelic series)	–	–	12.6 upbm affinity estimate (log intensity, higher = more binding, comparable within an allelic series)	–	–	11.8 upbm affinity estimate (log intensity, higher = more binding, comparable within an allelic series)	11.6 upbm affinity estimate (log intensity, higher = more binding, comparable within an allelic series)	11.7 upbm affinity estimate (log intensity, higher = more binding, comparable within an allelic series)	11 upbm affinity estimate (log intensity, higher = more binding, comparable within an allelic series)	–	12.1 upbm affinity estimate (log intensity, higher = more binding, comparable within an allelic series)	–	–
